Test [1] can be described thus: small molecules captured by biotinylated probe aFSTL3 – biochemical, small-molecule microarray, fluorescence 635/667, stem cell growth factor project, primary screen (AID 1064).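 Note: measures binding of the biotinylated anti-FSTL3 antibody to printed compounds.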 The note with it: higher = more signal.
Test [2] can be described thus: binders from COS7 lysate, DM2A8 probe, primary screen, torsin A project, cell lysate, small-molecule microarray, fluorescence 635/667 (AID 1065). The note with it: higher = more signal, COS7 lysate expressing mutant human TOR1A.
Test [3] in a line: small molecules captured by biotinylated probe aFGF2 – biochemical, small-molecule microarray, fluorescence 635/667, stem cell growth factor project, primary screen (AID 1067).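 Note: measures binding of biotinylated aFGF2 protein to printed compounds on slides; z-score merges feature fluorescence and signal-to-noise across triplicate slides.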 The note with it: higher = more signal.
Test [4] can be described thus: small molecules captured by biotinylated probe aFGF10 – biochemical, small-molecule microarray, fluorescence 635/667, stem cell growth factor project, primary screen (AID 1071).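 Note: score merges 667 nm spot intensity and signal to noise from triplicate slides.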 The note with it: higher = more signal.
The target in test [5] is Neurogenic locus notch homolog protein 2 (Homo sapiens) (UniProt Q04721). In words: small molecules binding Notch2 protein – biochemical, small-molecule microarray, 635 nm fluorescence, stem cell growth factors, primary screen (AID 1073). The note with it: higher = more signal.
The target in test [6] is Pro-neuregulin-1, membrane-bound isoform (Homo sapiens) (UniProt Q02297). As to the kind of experiment: small molecules binding neuregulin-1 protein – biochemical, small-molecule microarray, fluorescence 635/667, psychiatric disease protein project, primary screen (AID 1075).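 Note: score combines 667 nm spot fluorescence with signal to noise.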 The note with it: NRG1 binding, 635 nm fluorescence, higher = more signal.
The test system of test [7] is Neuregulin-1 EGF-like domain. As to the kind of experiment: small molecules binding NRG1 EGF domain – biochemical, small-molecule microarray, 635 nm fluorescence, primary screen (AID 1081).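 Note: binding of the protein to compounds printed on small-molecule microarray slides.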 The note with it: higher = more signal.
The nature of test [8]: FRG1 expression reporter modulators in myotubes – cell-based, C2C12 myotubes, firefly/Renilla luciferase, luminescence, FRG1 inhibition for FSHD, primary screen (AID 1084). The note with it: FRG1 promoter luciferase, higher = more signal, called active from +8 up or from −8 down.
The nature of test [9]: small molecules captured by biotinylated probe aFST – biochemical, small-molecule microarray, fluorescence 635/667, stem cell growth factor project, primary screen (AID 1086).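 Note: score merges 667 nm fluorescence with signal-to-noise of each printed compound spot.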 The note with it: higher = more signal.
A short description of test [10]: binders of probe aHhip on microarray, primary screen, stem cell growth factor project, biochemical, small-molecule microarray, fluorescence 635/667 (AID 1087).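 Note: score merges spot fluorescence at 667nm with spot signal to noise ratio.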 The note with it: higher = more signal.
Test [11] has as its system PRMT1 (protein arginine N-methyltransferase 1). In words: small molecules binding arginine methyltransferase PRMT1 – biochemical, small-molecule microarray, 635 nm fluorescence, primary screen (AID 1088).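 Note: binding of Prmt1 protein to compounds spotted on small-molecule microarray slides.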 The note with it: higher = more signal.
Test [12] can be described thus: growth effects on S. cerevisiae YJM789 – YJM789 clinical isolate, OD600, 24 h, basal, primary screen (AID 1089).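 Note: growth of clinical yeast isolate S. cerevisiae YJM 789 seeded 1000 cells per well; test concentration not given here.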 The note with it: higher = more signal, called active from +8 up or from −8 down.
Test [13] can be described thus: S. pombe growth modifiers, basal conditions – strain 972, OD600, 24 h, no modulator, primary screen (AID 1090).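 Note: basal condition with compound alone and no growth modifier present; test concentration not given here.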 The note with it: S. pombe 972 growth, higher = more signal, called active from +8 up or from −8 down.
Test [14] is described as follows: budding yeast growth modifiers under rapamycin – strain BY4716, OD600, 96 h, primary screen (AID 1091). Note: test concentration not given here. The note with it: S. cerevisiae BY4716 + rapamycin, higher = more signal, called active from +8 up or from −8 down.
Test [15] addresses Torsin-1A-interacting protein 2 (Homo sapiens) (UniProt Q8NFQ8). In words: small molecules binding lysate-expressed LULL1 – cell lysate, human LULL1 lysate, 635/667 nm fluorescence, primary screen (AID 1092).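 Note: probe is lysate of COS7 cells overexpressing human LULL1; score merges per-feature 667 nm fluorescence with signal-to-noise.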 The note with it: small-molecule microarray, hLULL1 lysate binding, 635 nm fluorescence; higher = more signal.
A short description of test [16]: optical density change of DRC41 E. coli – strain DRC41, OD650, 24 h, E. coli filamentation project, primary screen (AID 1093).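 Note: MC1000 strain lacking acrAB efflux and sulA so SOS filamentation is blocked; test concentration not given here.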 The note with it: E. coli DRC41 growth, higher = more signal, called active from +8 up or from −8 down.
A short description of test [17]: probe aLefty2 binding to arrayed compounds – biochemical, biotinylated probe, 635/667 nm fluorescence, primary screen (AID 1094).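 Note: score merges spot fluorescence near 667 nm with spot signal-to-noise ratio.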 The note with it: small-molecule microarray, higher = more signal.
The subject of test [18] is Noggin (protein binding on small-molecule microarray). In words: small molecules binding Noggin protein – biochemical, 635/667 nm fluorescence, primary screen (AID 1095).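 Note: score merges 667 nm feature fluorescence with signal to noise over triplicate slides.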 The note with it: 635 nm fluorescence, higher = more signal.
For test [19], the target named is Neurogenic locus notch homolog protein 3 (Homo sapiens) (UniProt Q9UM47). In words: small molecules binding NOTCH3 protein – biochemical, 635/667 nm fluorescence, primary screen (AID 1096). The note with it: small-molecule microarray, 635 nm fluorescence, higher = more signal.
The nature of test [20]: probe aEGFR binding to arrayed compounds – biochemical, biotinylated probe, 635/667 nm fluorescence, primary screen (AID 1097).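 Note: probe is a biotinylated anti-EGFR antibody binding compounds printed on slides; score combines fluorescence near 667 nm and signal to noise of each spot.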 The note with it: small-molecule microarray, higher = more signal.

The source made the active and inactive calls.

The results in this text go back to PubChem BioAssay.

Sequence of Pro-neuregulin-1, membrane-bound isoform (Homo sapiens) (Q02297 whole entry, looked up, the tested form may be a part, canonical isoform): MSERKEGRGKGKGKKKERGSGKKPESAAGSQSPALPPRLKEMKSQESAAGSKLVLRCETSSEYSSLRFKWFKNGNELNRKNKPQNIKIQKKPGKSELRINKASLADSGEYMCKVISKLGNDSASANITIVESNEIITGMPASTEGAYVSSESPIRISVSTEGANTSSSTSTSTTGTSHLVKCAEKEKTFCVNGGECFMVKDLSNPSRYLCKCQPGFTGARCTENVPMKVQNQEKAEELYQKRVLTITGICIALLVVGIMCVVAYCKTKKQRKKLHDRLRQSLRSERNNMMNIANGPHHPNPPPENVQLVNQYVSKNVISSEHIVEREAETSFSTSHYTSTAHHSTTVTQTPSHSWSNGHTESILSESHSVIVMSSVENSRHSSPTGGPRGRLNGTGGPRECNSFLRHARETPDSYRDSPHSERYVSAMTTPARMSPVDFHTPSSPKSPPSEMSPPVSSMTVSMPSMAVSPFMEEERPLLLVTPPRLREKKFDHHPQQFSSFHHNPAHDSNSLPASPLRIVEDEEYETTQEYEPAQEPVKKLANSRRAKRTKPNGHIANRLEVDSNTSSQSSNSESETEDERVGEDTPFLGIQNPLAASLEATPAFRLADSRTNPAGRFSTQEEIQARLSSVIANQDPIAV
Sequence of Torsin-1A-interacting protein 2 (Homo sapiens) (Q8NFQ8 whole entry, looked up): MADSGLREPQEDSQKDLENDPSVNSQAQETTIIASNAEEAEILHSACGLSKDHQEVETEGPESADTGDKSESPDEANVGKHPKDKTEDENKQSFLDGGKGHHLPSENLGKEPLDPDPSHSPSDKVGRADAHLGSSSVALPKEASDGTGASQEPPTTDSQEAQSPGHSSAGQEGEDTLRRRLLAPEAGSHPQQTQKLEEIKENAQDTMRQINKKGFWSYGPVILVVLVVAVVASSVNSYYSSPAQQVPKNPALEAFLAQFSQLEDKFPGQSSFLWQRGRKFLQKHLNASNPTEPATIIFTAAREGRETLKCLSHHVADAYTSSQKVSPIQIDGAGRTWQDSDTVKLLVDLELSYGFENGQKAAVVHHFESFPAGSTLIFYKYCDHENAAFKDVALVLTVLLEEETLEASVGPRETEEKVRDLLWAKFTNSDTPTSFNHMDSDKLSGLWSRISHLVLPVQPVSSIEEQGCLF
Sequence of Neurogenic locus notch homolog protein 3 (Homo sapiens) (Q9UM47 whole entry, looked up): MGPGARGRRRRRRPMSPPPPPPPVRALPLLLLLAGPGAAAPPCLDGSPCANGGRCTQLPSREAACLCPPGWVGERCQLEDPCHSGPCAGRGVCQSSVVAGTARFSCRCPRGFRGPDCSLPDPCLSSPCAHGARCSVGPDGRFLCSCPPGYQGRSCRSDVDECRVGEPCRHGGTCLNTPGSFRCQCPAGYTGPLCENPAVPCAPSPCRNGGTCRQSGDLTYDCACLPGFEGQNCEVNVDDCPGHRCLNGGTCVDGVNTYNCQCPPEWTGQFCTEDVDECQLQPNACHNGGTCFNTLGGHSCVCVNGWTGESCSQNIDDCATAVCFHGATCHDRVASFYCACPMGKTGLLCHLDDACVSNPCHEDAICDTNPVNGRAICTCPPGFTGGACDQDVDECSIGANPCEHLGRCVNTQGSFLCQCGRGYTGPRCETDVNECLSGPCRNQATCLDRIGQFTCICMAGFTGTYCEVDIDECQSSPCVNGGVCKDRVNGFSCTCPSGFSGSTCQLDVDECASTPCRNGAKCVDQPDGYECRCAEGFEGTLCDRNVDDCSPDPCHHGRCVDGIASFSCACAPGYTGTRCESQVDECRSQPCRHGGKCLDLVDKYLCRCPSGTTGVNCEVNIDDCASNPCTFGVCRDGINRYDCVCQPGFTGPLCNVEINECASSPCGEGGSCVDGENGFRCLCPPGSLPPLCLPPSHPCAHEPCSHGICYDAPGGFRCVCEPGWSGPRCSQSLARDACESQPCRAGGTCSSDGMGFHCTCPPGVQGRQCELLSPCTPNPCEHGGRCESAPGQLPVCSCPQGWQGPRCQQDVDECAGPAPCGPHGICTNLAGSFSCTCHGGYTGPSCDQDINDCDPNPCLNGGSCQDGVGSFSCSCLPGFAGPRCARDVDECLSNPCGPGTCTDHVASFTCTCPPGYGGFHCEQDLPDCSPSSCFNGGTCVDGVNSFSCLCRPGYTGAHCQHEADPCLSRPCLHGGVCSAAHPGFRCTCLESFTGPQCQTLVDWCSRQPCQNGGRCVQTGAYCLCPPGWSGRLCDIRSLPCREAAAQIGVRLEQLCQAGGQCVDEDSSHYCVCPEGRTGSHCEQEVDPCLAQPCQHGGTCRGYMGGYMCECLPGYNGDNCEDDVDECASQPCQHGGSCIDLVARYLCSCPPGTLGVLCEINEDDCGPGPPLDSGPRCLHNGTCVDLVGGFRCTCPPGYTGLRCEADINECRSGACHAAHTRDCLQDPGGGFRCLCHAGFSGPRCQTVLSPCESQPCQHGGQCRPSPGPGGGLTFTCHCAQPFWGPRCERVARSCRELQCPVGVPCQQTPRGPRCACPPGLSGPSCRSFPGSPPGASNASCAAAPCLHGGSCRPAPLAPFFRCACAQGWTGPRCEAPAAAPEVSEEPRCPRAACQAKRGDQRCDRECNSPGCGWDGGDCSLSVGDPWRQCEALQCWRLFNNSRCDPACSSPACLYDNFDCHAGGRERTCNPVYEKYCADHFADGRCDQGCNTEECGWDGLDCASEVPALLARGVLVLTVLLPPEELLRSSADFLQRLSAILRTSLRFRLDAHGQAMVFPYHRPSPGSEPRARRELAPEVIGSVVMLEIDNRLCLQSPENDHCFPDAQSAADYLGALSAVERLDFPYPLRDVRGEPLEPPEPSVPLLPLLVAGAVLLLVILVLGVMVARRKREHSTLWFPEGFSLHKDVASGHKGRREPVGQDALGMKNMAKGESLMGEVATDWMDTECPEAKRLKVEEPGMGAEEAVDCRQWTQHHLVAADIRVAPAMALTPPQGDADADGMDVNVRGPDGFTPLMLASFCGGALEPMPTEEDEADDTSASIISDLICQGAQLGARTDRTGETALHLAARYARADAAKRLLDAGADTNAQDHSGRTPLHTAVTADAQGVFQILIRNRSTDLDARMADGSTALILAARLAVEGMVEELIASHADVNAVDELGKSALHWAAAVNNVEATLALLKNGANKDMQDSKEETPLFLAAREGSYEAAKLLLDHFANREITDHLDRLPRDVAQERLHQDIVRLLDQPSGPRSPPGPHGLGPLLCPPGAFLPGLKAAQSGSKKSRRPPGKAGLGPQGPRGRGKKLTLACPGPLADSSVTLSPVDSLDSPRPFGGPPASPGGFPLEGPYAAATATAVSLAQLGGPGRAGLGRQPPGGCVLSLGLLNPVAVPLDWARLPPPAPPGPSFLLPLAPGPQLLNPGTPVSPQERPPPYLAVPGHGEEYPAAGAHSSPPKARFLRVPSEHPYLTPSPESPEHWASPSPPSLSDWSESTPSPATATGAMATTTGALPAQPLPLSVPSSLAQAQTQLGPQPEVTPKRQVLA

`COc1ccc(C#Cc2ccc3c(c2)[C@]2(C(=O)N3)[C@H](C(=O)Nc3nc4ccccc4s3)[C@H]3C(=O)O[C@H](c4ccccc4)[C@H](c4ccccc4)N3[C@@H]2c2ccc(OCCO)cc2)cc1`: the composite z-score was -0.113 in test [1]; 1.45 in test [2]; 0.0015 in [3]; 0.977 in [4]; 1.5 in [5]; 1.31 in test [6]. The composite z-score in [7] is 1.08; in test [9] it was 0.349; in test [10], -0.216; in test [11], 1.55; in test [15], 2.7; in test [17], -0.0412. The composite z-score in test [18] was 0.994; in test [19], 1.1; in test [20], 0.123. Moreover, the z-score is 4.94 (inactive) in test [8]; 3.16 (inactive) in [12]; 2.06 (inactive) in test [13]; 1.64 (inactive) in test [14]; 0.361 (inactive) in test [16].

With `CCCCN1CC=CC23O[C@@H]4/C=C\CCC(C)OC(=O)C4[C@H]2C(=O)N(C(C)CO)[C@@H]3C1=O` (stereo not given in full), the composite z-score in test [1] is -0.126; in test [2] it was -0.248; in test [3], -0.164; in test [4], -0.0863; in [5], -0.831; in test [6], -1. For the same compound, the composite z-score in test [7] is 0.331; in test [9] it was -0.536; in test [10] it was 0.0373; in test [11] it was -1.58; in [15], -1.13; in test [17], -0.317. Also, the results for the composite z-score in test [18], in test [19] and in [20] were -0.422, -0.878 and -0.401, respectively. Further, the z-score was -0.3 (inactive) in test [8]; 0.324 (inactive) in [12]; -0.944 (inactive) in test [13]; 0.316 (inactive) in test [14]; -0.182 (inactive) in test [16].

For `C=CCC(OC(C)=O)[C@@H]1[C@@H](N(Cc2ccc(-c3cccc(C(F)(F)F)c3)o2)C(=O)Cc2ccc(F)cc2)c2cc(OCCCO)ccc2N1C(=O)c1ccc2ccccc2n1` (stereo not given in full), the composite z-score in test [1] was -0.019; in test [2] it was 0.193; in test [3] it was -0.106; in [4], -0.321; in [5], -0.848; in test [6], -0.114. The composite z-score is -0.533 in test [7]; 0.0974 in test [9]; 0.235 in [10]; -1.08 in test [11]; -0.452 in test [15]; -0.0415 in test [17]. For the same compound, the composite z-score is -0.436 in test [18], -0.768 in [19] and -0.157 in [20]. The z-score is 0.01 (inactive) in test [8]; -0.203 (inactive) in test [12]; 0.15 (inactive) in test [13]; -0.522 (inactive) in test [14]; -1.08 (inactive) in [16].

Turning to `COCCOC(=O)N1C(=O)[C@@]2(c3cc(C#CC4(O)CCCCCC4)ccc31)[C@H](C(=O)N1CCc3cc(OC)c(OC)cc3C1)[C@H]1C(=O)O[C@H](c3ccccc3)[C@H](c3ccccc3)N1[C@@H]2c1ccc(O)cc1`, the composite z-score in test [1] is -0.277; in test [2] it was 2.26; in test [3], -0.01; in test [4], 0.68; in test [5], 1.51; in [6], 0.156. Also, the composite z-score was 1.16 in test [7]; 0.101 in [9]; -0.0618 in [10]; 1.54 in test [11]; 2.96 in test [15]; -0.0699 in test [17]. Further, the composite z-score in test [18] stood at 1.44; in test [19] it was 1.05; in test [20] it was 1.04. The z-score is -0.877 (inactive) in test [8]; 0.449 (inactive) in test [12]; -0.929 (inactive) in test [13]; 1.7 (inactive) in [14]; 1.55 (inactive) in test [16].

For the compound `COCCOC(=O)N1C(=O)[C@@]2(c3cc(C#CCC(C(=O)OC)C(=O)OC)ccc31)[C@H](C(=O)N1CCc3cc(OC)c(OC)cc3C1)[C@H]1C(=O)O[C@H](c3ccccc3)[C@H](c3ccccc3)N1[C@@H]2c1ccc(O)cc1`, the composite z-score in test [1] was -0.318; in test [2], 0.731; in test [3] it was 0.0732; in test [4] it was 0.858; in test [5] it was 1.54; in [6] it was 0.729. In addition, the composite z-score is 1.23 in [7]; 0.346 in test [9]; -0.0459 in test [10]; 1.54 in [11]; 1.99 in test [15]; 0.0704 in test [17]. Moreover, the composite z-score in test [18] stood at 1.19; in test [19], 1.08; in [20] it was 0.135. Besides, the z-score was 0.217 (inactive) in test [8]; 0.215 (inactive) in [12]; 0.233 (inactive) in test [13]; 0.773 (inactive) in test [14]; 0.204 (inactive) in test [16].

Regarding `C=CCOC(=O)[C@H]1[C@@H]2C(=O)O[C@@H](c3ccccc3)[C@@H](c3ccccc3)N2[C@@H](c2ccc(OCCOC(=O)[C@H]3C[C@H]4C(=O)NCC(=O)N4[C@H]3c3ccc(O)cc3)cc2)[C@]12C(=O)Nc1ccc(I)cc12`, the composite z-score is -0.309 in test [1]; 1.03 in [2]; -0.0867 in [3]; 0.202 in test [4]; 0.636 in test [5]; 0.346 in [6]. Also, the composite z-score in test [7] was 0.869; in [9], 0.392; in test [10], 0.064; in test [11] it was 1.3; in [15], 0.871; in test [17] it was -0.148. In addition, the composite z-score in test [18] was 0.895; in test [19], 0.672; in test [20], -0.0531. Moreover, the z-score was -1.35 (inactive) in [8]; 0.203 (inactive) in test [12]; 0.629 (inactive) in [13]; 4.17 (inactive) in test [14]; 0.47 (inactive) in test [16].

Take `N#Cc1ccc(C(O)C2C=CC3C(=O)NC(=O)C3N2Nc2ccccn2)cc1` (stereo not given): the composite z-score was -0.0872 in test [1]; -0.013 in test [2]; -0.0692 in test [3]; 0.311 in [4]; 0.905 in test [5]; 1.41 in test [6]. Moreover, the composite z-score in test [7] is 0.511; in test [9], 0.12; in test [10] it was 0.113; in [11] it was 0.312; in test [15] it was 1.4; in [17] it was -0.147. The composite z-score in test [18] is -0.14; in test [19], -0.124; in [20], -0.0594. Moreover, the z-score in [8] is -0.0581 (inactive); in [12], -1.4 (inactive); in test [13], 0.811 (inactive); in [14] it was -0.657 (inactive); in test [16], -0.195 (inactive).

In the case of `O=C1O[C@H](c2ccccc2)[C@H](c2ccccc2)N2[C@H]1[C@@H](C(=O)NC[C@H](O)c1ccccc1)[C@]1(C(=O)Nc3ccc(C#CCCO)cc31)[C@H]2c1ccccc1OCCO`, the composite z-score in test [1] is -0.211; in [2], 0.307; in [3], -0.141; in test [4], 0.453; in test [5], 0.253; in [6], 1.25. The composite z-score was 1.34 in test [7]; 0.152 in [9]; 0.0505 in test [10]; 1.54 in test [11]; 2.22 in test [15]; -0.0499 in test [17]. In addition, the composite z-score in test [18] was 0.795; in test [19] it was 0.325; in [20], -0.139. Besides, the z-score in test [8] is -0.0302 (inactive); in [12], 1.14 (inactive); in [13], -2.23 (inactive); in test [14], 3.41 (inactive); in test [16], 1.19 (inactive).

In the case of `C=CC[C@]1(C(=O)NCCCOC)N=C(c2ccc(OCCCO)cc2)O[C@H]1c1ccccc1`, the composite z-score is 0.272 in test [1]; -0.188 in test [2]; 0.0823 in test [3]; -0.179 in test [4]; -0.664 in [5]; 1.87 in test [6]. Moreover, the composite z-score was 1.33 in [7]; 1.04 in [9]; -0.0237 in [10]; 0.36 in [11]; 3.29 in [15]; 0.037 in test [17]. Also, the composite z-score in test [18] was -0.0071; in [19] it was -0.0832; in test [20], -0.146. In addition, the z-score in [8] was 0.364 (inactive); in [12], -0.193 (inactive); in [13], -0.266 (inactive); in test [14], -0.739 (inactive); in [16] it was 0.753 (inactive).
